# Laboratory results reported in PubChem BioAssay AID588402 (Sanford-Burnham Center for Chemical Genomics, 2011).
# The whole screen tested about 1,600 compounds, of which about 1,100 (69%) were called active. The set was probably picked from earlier hits. Not all results are given here. A number with no mark means an inactive call. Rule as the data show it: active = inhibition above about 50%; inactive = the rest.
# Target: Phospholipase A2 (Homo sapiens) (UniProt P04054)
# Assay: PLA2 enzyme inhibition, counter-screen for ATG4B inhibitor project, biochemical, single concentration, uHTS hits (AID 588402)
# Details: purified PLA2, NBD-C6-HPC fluorescence, 45 min; at 8.33 µM; active compounds read high
# Phospholipase A2 (Homo sapiens), sequence (P04054 whole entry, looked up): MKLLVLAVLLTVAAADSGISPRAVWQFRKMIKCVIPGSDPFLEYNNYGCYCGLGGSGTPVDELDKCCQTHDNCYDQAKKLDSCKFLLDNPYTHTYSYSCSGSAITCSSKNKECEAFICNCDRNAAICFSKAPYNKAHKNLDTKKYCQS
row,Compound,inhibition
1,CC1=C/C(=N\S(=O)(=O)c2ccccc2)C(C(C)C)=CC1=O,84.4% (active)
2,Fc1cccc(Cl)c1CSc1ccc(-c2ccco2)nn1,49.5%
3,Cc1ccc(Oc2cc(NC(=O)CCCn3nc(C)c([N+](=O)[O-])c3C)cc([N+](=O)[O-])c2)cc1,63% (active)
4,O=C(NCc1ccccc1)[C@H]1C[C@@H]1[C@H](NP(=O)(c1ccccc1)c1ccccc1)c1ccccc1,79% (active)
5,CC(=O)Nc1ccc(C(=O)Nc2nc(-c3cc(C)n(Cc4ccccc4)c3C)cs2)cc1,38.2%
6,Cc1cccc(NC(=S)Nc2ccc(Cl)c(Cl)c2)c1,60.1% (active)
7,Cc1cccc(C)c1-n1c(C)cc(/C=C2\C(=O)NN(c3ccccc3)C2=O)c1C,63.7% (active)
8,CC1(OC(=O)C2CCCC2)C(=O)C=C2C=C(c3ccc(C#N)cc3)OC=C2C1=O (stereo unspecified),66.5% (active)
9,NC(=O)Cc1ccc2c(c1)[nH]c1ccccc12,51% (active)
10,CC(C)c1nc(SCC(=O)Nc2cccc(C(=O)O)c2)c2c3c(sc2n1)CCCC3,70.6% (active)
11,Cc1cccc(C)c1N1CCN(S(=O)(=O)N2CCCCC2)CC1,54.3% (active)
12,CN(Cc1c(F)cccc1Cl)S(=O)(=O)c1cccs1,58.8% (active)
13,Cc1ncc(CC(=O)n2cc(C(=O)c3cc(Cl)ccc3O)cn2)s1,84.3% (active)
14,CCN1CCN(c2c(Cl)cccc2NC(=O)c2ccc(Br)o2)CC1,61.6% (active)
15,Cc1c(Cl)c([N+](=O)[O-])nn1CCCC(=O)Nc1cc(Cl)ccc1Cl,69.4% (active)
16,CCOC(=O)N/N=C/c1cn(Cc2ccccc2Cl)c2ccccc12,48.2%
17,NC(=O)Cc1ccc2sc(-c3ccccc3)nc2c1,79.7% (active)
18,CCc1nc(N2CCN(C(C)=O)CC2)c2c3c(sc2n1)CCCC3,52.4% (active)
19,COc1cnc(-c2ccccn2)nc1Oc1ccc(C(C)(C)C)cc1,67.2% (active)
20,Cc1ccc(N=C2NC(=O)/C(=C/C=C/c3ccco3)S2)cc1C,36.4%
21,O=C(O)C(c1ccccc1)N1C(=O)/C(=C\c2ccc(-c3cccc(Cl)c3)o2)SC1=S (stereo unspecified),45%
22,O=C(COC(=O)/C(=C/c1cccs1)c1cccs1)NCc1ccccc1Cl,68.2% (active)
23,Cc1ccc(-n2c(SCC(=O)N/N=C/C=C/c3ccccc3[N+](=O)[O-])nc3ccccc3c2=O)cc1,40.7%
24,Cc1c(NC(=S)NCc2ccc(F)cc2)cccc1[N+](=O)[O-],70.7% (active)

row,Compound,inhibition
1,O=C1N=C(N2CCc3ccccc3C2)S/C1=C\c1ccc(O)cc1,23.3%
2,CCCc1nc2c(c(=O)c3ccccc3n2C)c(=O)n1C1CCCCCC1,-14.6%
3,Cc1ccc(-c2cc(C(=O)N3CCc4ccccc4C3)no2)cc1,43.8%
4,CC(=O)c1c(C)n(-c2ccc(N(C)C)cc2)c2ccc(OCC(N)=O)cc12,82.6% (active)
5,COC(=O)c1c(NC(=O)C2CC(C)=C(C)CC2C(=O)O)sc2c1CCCCC2 (stereo unspecified),68% (active)
6,COc1ccc(/C=C2\CCc3ccccc3C2=O)c(OC)c1OC,23.1%
7,O=C(COC(=O)c1cc2c(s1)CCCC2)NCc1ccccc1Cl,59.3% (active)
8,CN(C)Cc1ccc(F)cc1Sc1cc(Cl)ccc1Cl,42.7%
9,O=C(CSc1nc(-c2ccccc2)cs1)Nc1cccc([N+](=O)[O-])c1,16.5%
10,CCCOc1ccc2c3c(c(=O)oc2c1OCCC)CCC3,40.9%
11,Cc1ccc(Nc2cc(=O)n(C3CCCCC3)c(=O)[nH]2)cc1C,2.78%
12,c1ccc(C2=Nc3cccc4cccc(c34)N2)cc1,58.5% (active)
13,CCOC(=O)C(C)Sc1nc2ccccc2c(=O)n1CC1CCCCC1 (stereo unspecified),44.5%
14,COc1cccc(CNc2nc(C(F)(F)F)nc3ccccc23)c1,63.6% (active)
15,COc1cccc(NC(=O)NCc2ccc(F)cc2)c1,52.3% (active)
16,Cc1ccc(S(=O)(=O)N(CC(=O)Nc2cccc([N+](=O)[O-])c2)Cc2ccc(Cl)cc2)cc1,80.7% (active)
17,Cc1c(Cl)c([N+](=O)[O-])nn1Cc1ccc(C(=O)N/N=C\c2cc(Cl)ccc2O)o1,72.6% (active)
18,O=C(Nc1nnc(SCc2ccccc2Cl)s1)c1cccc([N+](=O)[O-])c1,57.6% (active)
19,O=C(C(=O)N1CCc2ccccc2C1)c1c[nH]c2ccccc12,71% (active)
20,O=C(N/N=C/c1coc2ccccc2c1=O)c1cc2ccccc2o1,55.8% (active)
21,Cc1c(Cl)cccc1NC(=O)Nc1ccc(C(=O)N2CCCC2)cc1,56.6% (active)
22,S=C(NCCc1ccccc1)NCc1ccccc1Cl,54.4% (active)
23,CC(C)(C)c1ccc(OC2=CS(=O)(=O)c3ccccc32)cc1,55.9% (active)
24,O=C(/C=C/c1ccc(Cl)cc1)N1CCN(c2ccccc2[N+](=O)[O-])CC1,53% (active)

row,Compound,inhibition
1,CCCC1=Nc2cc(C(=O)NCc3ccco3)ccc2Sc2ccccc21,46.3%
2,O=C1Nc2cc(Cl)c(Cl)cc2N(O)N1c1cc(Cl)cc(Cl)c1,39.8%
3,Cc1cccc(C2c3[nH]c4ccccc4c3CCN2C(=O)c2cc(-c3cccn3C)n[nH]2)n1 (stereo unspecified),75.6% (active)
4,COC(=O)N/N=C/c1cn(CCCOc2ccc(C)cc2)c2ccccc12,43%
5,Cc1ccc(CSc2nc(-c3ccccc3)c(C#N)c(=O)[nH]2)cc1,32.1%
6,FC(F)(F)c1cccc(NC(=S)Nc2cccc(Cl)c2)c1,70.8% (active)
7,O=C1c2ccccc2C(=O)N1Cc1cc(-c2ccccc2Cl)no1,64.2% (active)
8,COc1ccc(Br)cc1C(=O)NC(=S)Nc1cc(-c2nc3ccccc3[nH]2)ccc1C,74.1% (active)
9,O=C(Nc1cccc(F)c1)NC1CCCc2ccccc21 (stereo unspecified),71.2% (active)
10,OC(CNCc1ccc(Cl)c(Cl)c1)c1ccccc1 (stereo unspecified),38.9%
11,Cc1ccc(CNC(=O)c2ccccc2CCc2ccccc2)cc1,45.9%
12,Cc1ccc(Nc2ccc(C(N)=O)cc2[N+](=O)[O-])cc1,59.4% (active)
13,O=C1C(=O)N(CC2COc3ccccc3O2)c2ccccc21 (stereo unspecified),78.5% (active)
14,Cc1cccc(C)c1N1C(=O)CN(Cc2ccccc2)C1=S,90.3% (active)
15,NC(=O)c1sc2nc3c(c(-c4ccccc4)c2c1N)CCC3,46.6%
16,CC(C)c1ccc2c(c1)c(SC(C)(C)C)c(CC(C)(C)C(=O)O)n2Cc1ccc(Cl)cc1,57.7% (active)
17,Clc1ccccc1CSc1nnc(-c2ccco2)c(-c2ccco2)n1,34.9%
18,Cc1nc2ccccc2c(-c2ccccc2)c1C(=O)c1ccccc1,81.3% (active)
19,COc1ccc(C)cc1S(=O)(=O)N(CC(=O)Nc1cccc([N+](=O)[O-])c1)c1ccc(C)cc1,86.6% (active)
20,Cc1nn(-c2ccccc2)c(C)c1/C=N/NC(=O)CSc1nc2ccccc2c(=O)n1-c1ccccc1,31.8%
21,CC(C)(C)C1CCc2c(sc3nc(SCC(N)=O)nc(N)c23)C1 (stereo unspecified),47.6%
22,CCOc1ccc(-n2c(SC(C)C(=O)OC)nc3c(c2=O)SCC3)cc1 (stereo unspecified),56.4% (active)
23,CCOc1ccc2c(c1)C(c1ccc(C)cc1)=NNC(c1ccc(C)cc1)=N2,74.7% (active)
24,COc1cccc(Cn2cc(/C=N/NC(=O)c3cc(O)cc(O)c3)c3ccccc32)c1,76.6% (active)

row,Compound,inhibition
1,Cc1c(Cl)cccc1NC(=S)NCc1ccc2c(c1)OCO2,62.1% (active)
2,Cc1ccc(NC(=O)CC2S/C(=N/N=C3\CCCc4ccccc43)NC2=O)cc1 (stereo unspecified),60% (active)
3,CCc1cccc(C)c1N1C(=O)CN(Cc2ccccc2)C1=S,92.4% (active)
4,COc1ccc(NC(=O)COc2ccc(C(=O)c3ccc(F)cc3)cc2)cc1S(N)(=O)=O,-4.37%
5,COc1ccc(/C=C2/CCCc3ccccc3C2=O)cc1,53.3% (active)
6,O=C(N[C@@H](Cc1c[nH]c2ccccc12)C(=O)O)OCC1c2ccccc2-c2ccccc21,72.1% (active)
7,O=C(O)CCn1cc(/C=C/C(=O)c2ccc(Cl)cc2)c(-c2cccc(Br)c2)n1,43.2%
8,Cc1nc(SCC(=O)N2CCc3ccccc3C2)c2c(C)c(C)sc2n1,76.5% (active)
9,Fc1ccc2[nH]c3c(N4CCN(Cc5ccc6c(c5)OCO6)CC4)ncnc3c2c1,48.4%
10,COc1cccc(/C=N/Nc2ccc(S(=O)(=O)Nc3ccccc3C(=O)O)cc2[N+](=O)[O-])c1O,56.1% (active)
11,Oc1c(Cl)cc(Cl)c(Cl)c1Cc1c(O)c(Cl)cc(Cl)c1Cl,82.7% (active)
12,CC1CCN(C(=O)c2ccc(CSc3ccc(Cl)cc3)cc2)CC1,58.1% (active)
13,CCOC(=O)c1c(C)[nH]c2c1-c1ccccc1C(=O)C2=O,-20.8%
14,CCc1ccc2c(c1)C(c1ccc([N+](=O)[O-])cc1)=NNC(c1ccccc1)=N2,24.1%
15,FC(F)(F)Oc1ccc(NC(=S)NCc2ccccc2)cc1,47.2%
16,COc1ccc2c(c1)CCc1c(C(=O)N3CCc4ccccc4C3)noc1-2,47.9%
17,CCc1ccccc1NC(=O)/C(=C/c1ccccc1)c1ccccc1,61.7% (active)
18,COC(=O)c1c(NC(=O)COC(=O)[C@@H](NS(=O)(=O)c2ccccc2)C(C)C)sc2c1CCC2,81.7% (active)
19,Cc1cccc(NC(=S)NCCc2ccc(Cl)cc2)c1C,57.9% (active)
20,Cc1ccc(C2=Nc3c(ccc4ccccc34)C(c3ccncc3)=NN2)cc1,68.7% (active)
21,CCOC(=O)c1c(-c2ccccc2)oc2cc(Br)c(O)c(C=O)c12,40.9%
22,CCCc1[nH]nc2c1C(c1ccc(OC(=O)c3ccco3)cc1)C(C#N)=C(N)O2 (stereo unspecified),67.4% (active)
23,COc1ccc(/C=C2/SC(=O)N(CCCCCC(=O)Nc3ccccc3C(=O)O)C2=S)cc1,24.3%
24,O=c1c2sccc2nc(SCc2cc(=O)n3ccccc3n2)n1-c1ccc(Br)cc1,51.5% (active)
